This is a sample that favours compounds with a hit; in the whole collection about 2.2% have one here.
HSP90 refold inh – HSP90 refolding inhibition in rabbit reticulocyte lysate | luciferase refolding luminescence, 3 h | inhibition, % at 5.6 µM | hit rate 0.91% among 290,000;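 active = inhibition above the screen-wide mean plus 3 SD, computed separately per campaign, cut at about 16% in these data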;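 also: inhibitors lower the luminescence because luciferase stays unfolded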
TWEAK Fn14 block – TWEAK-Fn14 signaling inhibition; AID 1159606; hit rate 2% among 360,000; TWEAK-stimulated Fn14 reporter cells, luciferase luminescence, 8 h; inhibition, % at 10 µM; in the data active = inhibition above about 50%
TROY NFkB inh – blocks TROY-dependent signaling in reporter cells; Q293 LMP1-TROYcd NF-kB luciferase reporter, 4 h; inhibition, % at 10 µM; hit rate 0.98% among 360,000;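 active = compounds whose plate-normalised and pattern-corrected inhibition of the luciferase reporter signal at the single screening dose is 50% or more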
LGR2 antag – Drosophila LGR2 receptor signaling inhibition; HEK293 LGR2, CRE-luciferase, bursicon-stimulated, 4 h; inhibition, % at 9.99 µM; hit rate 0.35% among 380,000; AID 720647;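 active = drop in luminescence signal, shown as inhibition above about 50% in the replicate tests, limit read from the data, passing the limit was not always enough; inconclusive = probably only some replicates passing the limit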;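 also: agonist challenge used bursicon conditioned medium at about half maximal strength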
HSP90 confirm – confirmation of HSP90 inhibitors; hit rate 64% among 2,300; rabbit reticulocyte lysate, luciferase refolding luminescence, 3 h; shares compounds with HSP90 refold inh; inhibition, % at 5.9 µM; AID 1846; in the data active = inhibition above about 18%
luciferase ctr – counter-screen for HSP90 inhibitors: inhibitors of firefly luciferase; shares compounds with HSP90 refold inh; inhibition, % at 5.9 µM; purified native firefly luciferase, luminescence; hit rate 48% among 2,300; AID 1847;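 active = inhibition above the mean inhibition of all tested sample wells plus 3 SD, cut at about 10% in these data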
Target sequence (P08659 whole entry, looked up): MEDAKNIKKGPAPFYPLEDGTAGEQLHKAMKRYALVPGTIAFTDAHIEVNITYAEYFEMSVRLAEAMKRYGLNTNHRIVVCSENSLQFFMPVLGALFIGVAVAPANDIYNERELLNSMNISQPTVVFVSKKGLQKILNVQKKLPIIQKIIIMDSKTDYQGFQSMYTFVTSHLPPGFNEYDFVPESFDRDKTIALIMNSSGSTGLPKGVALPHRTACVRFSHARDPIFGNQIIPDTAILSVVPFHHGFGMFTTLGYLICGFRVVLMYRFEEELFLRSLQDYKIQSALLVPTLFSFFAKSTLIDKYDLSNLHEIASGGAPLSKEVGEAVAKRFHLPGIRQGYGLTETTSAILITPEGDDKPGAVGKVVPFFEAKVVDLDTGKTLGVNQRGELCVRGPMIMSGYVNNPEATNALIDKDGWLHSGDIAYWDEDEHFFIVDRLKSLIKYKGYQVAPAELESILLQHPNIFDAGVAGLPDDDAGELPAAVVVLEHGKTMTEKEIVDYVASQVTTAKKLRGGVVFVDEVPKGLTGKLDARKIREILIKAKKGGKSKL
Hits are given with their value; – = inactive; ? = inconclusive; · = no result given.

SMILES	HSP90 refold inh	TWEAK Fn14 block	TROY NFkB inh	LGR2 antag	HSP90 confirm	luciferase ctr
O=C(OCc1ccc(Br)cc1)c1cccnc1	40.9	–	–	–	–	–
COc1cccc(C(=O)CC(=O)C(=O)Nc2cc(OC)ccc2OC)c1	–	–	–	–	·	·
O=C(NCCN1CCOCC1)c1ccc(Cl)c(S(=O)(=O)N2CCCC2)c1	–	–	–	–	·	·
C[C@@H]1CN([C@@H](C)CO)C(=O)c2cccc(NC(=O)c3ccc(-c4nccs4)cc3)c2O[C@@H]1CN(C)S(=O)(=O)c1cn(C)cn1	·	·	·	–	·	·
Cc1ccccc1-c1ccc(=O)n(CC(=O)Nc2ccc(N3CCOCC3)cc2)n1	43	–	–	–	–	–
Cc1ccc(CSc2nc3ccncc3[nH]2)cc1	62.7	–	–	?	79.5	68.7
CCN(CC)CCn1c(=S)[nH]c2cc(Cl)ccc2c1=O	–	–	–	–	·	·
CN(C)c1ccc(/C=C/c2nc3ccccc3s2)cc1	76	105	65	·	92	90
C=CCNc1ncnc2c1cnn2-c1ccc(Cl)cc1	–	–	–	·	·	·
O=C(N[C@@H]1CC[C@H](CC(=O)N2CCOCC2)O[C@@H]1CO)c1ccccn1	·	·	·	–	·	·
C[C@H](O)C#Cc1ccc2c(c1)O[C@H](CN(C)Cc1ccc(-c3ccccc3)cc1)[C@@H](C)CN([C@@H](C)CO)S2(=O)=O	·	·	·	–	·	·
Cc1nc(NC(=O)c2ccccc2)sc1-c1csc(Nc2ccc(F)cc2)n1	44.2	·	·	·	31.5	–
C[C@@H]1CN([C@H](C)CO)C(=O)c2cc(/C=C/c3ccccc3)cnc2O[C@H]1CN(C)C(=O)Cc1cccnc1	·	·	·	–	·	·
COc1ccc(NC(=S)NC(NC(=O)c2cccc(Cl)c2)C(Cl)(Cl)Cl)c([N+](=O)[O-])c1 (stereo not given)	–	–	–	·	·	·
COC(=O)C1=C(C)N(c2cc(C)cc(C)c2)/C(=C/c2ccco2)C1=O	–	–	–	–	·	·
CCn1c(=O)c2cc(C(=O)N(C)c3ccc(OC)cc3OC)sc2c2ccccc21	23	–	–	–	–	–
C[C@@H]1CN([C@H](C)CO)S(=O)(=O)c2ccc(-c3ccc(F)cc3)cc2O[C@H]1CN(C)C(=O)C1CC1	·	·	·	–	·	·
Cn1cccc1C(=O)NCCc1ccccc1	19	56	–	–	39	26
CC(C)(C)N=C1NN=C(c2cc3ccccc3o2)CS1	20	63	70	–	29	23
Cc1ccc(OCc2ccc(C(=O)O)o2)cc1C	70	–	–	–	71	–
O=c1oc2ccc(Cl)cc2nc1/C=C(\O)c1cccs1	63	–	–	–	79	–
Cc1cc(C)cc(NC(=O)Nc2cccnc2)c1	–	–	–	–	·	·
COc1ccc(CNC[C@@H](CCCCN(C)Cc2ccc(OC)cc2)N2C[C@H](c3ccccc3)N(CCc3ccc(Cl)c(Cl)c3)C(=O)C2=O)cc1	18	97	–	·	20	–
COc1cccc(CNc2nc3cc(-c4cccc(C(F)(F)F)c4)sc3c(=O)n2C)c1OC	·	–	–	–	·	·
O=C(NCC[C@@H]1CC[C@@H](NC(=O)c2ccccc2F)[C@@H](CO)O1)c1ccc2c(c1)OCO2	·	·	·	–	·	·
SMILES	HSP90 refold inh	TWEAK Fn14 block	TROY NFkB inh	LGR2 antag	HSP90 confirm	luciferase ctr
CCn1c(C)nc2cc(-c3nc4n(n3)Cc3ccccc3-4)ccc21	87.6	105.3	·	·	96.8	92.2
CC(C)(C)c1ccc(C(=O)NC(=S)Nc2sc3c(c2C#N)CCC3)cc1	–	–	–	–	·	·
CC(C)CN1C(=O)NC(NC(=O)c2ccco2)(C(F)(F)F)C1=O (stereo not given)	27.4	–	–	·	–	–
CC(=O)NC[C@@H]1[C@@H](c2ccc(-c3cccc(F)c3)cc2)[C@H](CO)N1C(C)=O	·	·	·	–	·	·
CCOc1ccc(OCc2ccc(C(=O)NC(C)C)o2)cc1	–	–	–	–	·	·
Cc1cccc(NC(=O)c2ccc3c(Cl)c4c(nc3c2)CCCC4)n1	16.9	62.9	70.6	–	58.0	47.5
CCC(=O)Nc1cc(C(=O)OCC(=O)c2ccccc2)ccc1C	20	–	–	–	45	–
CCOC(=O)C(=Cc1ccc(F)cc1)C(=O)OCC	–	·	·	·	·	·
COc1ccc2c3c(n(C)c2c1)[C@H](CO)N(C(C)=O)CC31CN(C(=O)Nc2ccccc2F)C1	·	·	·	–	·	·
CNC[C@H]1Oc2ccc(NS(C)(=O)=O)cc2CC(=O)N([C@H](C)CO)C[C@@H]1C	·	·	·	–	·	·
CCOC(=O)c1ccc(COc2ccc(C(C)C)cc2)o1	33	–	–	–	71	–
CN1C(=O)Nc2cccc3cccc1c23	21	–	–	–	–	–
CC(=O)c1ccc2c(c1)Cc1cc(C(C)=O)ccc1-2	–	–	–	–	·	·
CCOc1ccc(OCc2ccc(C(=O)N3CCCC3)o2)cc1	30	–	–	–	19	–
O=C(NC1=NCCS1)c1cc2ccccc2o1	34	82	–	·	56	47
COc1ccc(C)cc1S(=O)(=O)N1CCCC(C(=O)N2CCN(c3ccccc3)CC2)C1 (stereo not given)	22.5	–	–	–	–	–
C[C@@H](NC(=O)C[C@@H]1CC[C@H]2[C@@H](COC[C@H](O)CN2C)O1)c1ccccc1	·	·	·	–	·	·
C[C@@H]1CN([C@@H](C)CO)C(=O)c2cc(NS(C)(=O)=O)ccc2O[C@H]1CN(C)Cc1ccc(C(F)(F)F)cc1	·	·	·	–	·	·
CCC(C)c1ccc(OCc2ccc(C(=O)O)o2)cc1 (stereo not given)	94	–	–	–	92	82
CC(C)(C)c1ccc(C(=O)NC(=S)Nc2nc3c(s2)CCCC3)cc1	23.7	81.6	83.5	–	56.7	38.2
COc1ccc(CCNC(=O)Cc2cc(OC)c(OC)cc2Br)cc1OC	34	–	–	–	–	–
Cc1ccccc1-n1c(C)cc(/C=C(\C#N)C(=O)NCC2CCCO2)c1C (stereo not given)	19.6	56.0	59.0	–	37.1	25.1
COCCn1c(C)cc(C(=O)CSc2nnc(C)s2)c1C	48.0	91.1	–	·	80.3	71.8
Fc1ccc(-n2nnc(-c3cccnc3Cl)n2)cc1	–	–	–	–	·	·
COc1ccccc1-c1nc(C(=O)NCC2CCCO2)cc2c1[nH]c1ccccc12 (stereo not given)	–	–	–	·	·	·
SMILES	HSP90 refold inh	TWEAK Fn14 block	TROY NFkB inh	LGR2 antag	HSP90 confirm	luciferase ctr
CC(C)C(=O)Nc1ccc(-c2nc3ncccc3o2)cc1	18	–	–	–	25	13
O=C(/C=C/c1ccccc1)NC(NC(=S)Nc1ccc(C(=O)O)cc1)C(Cl)(Cl)Cl (stereo not given)	–	–	–	–	·	·
O=C(CSc1nc2ccccc2c(=O)n1CC1CCCO1)NCC1CCCO1 (stereo not given)	–	–	–	–	·	·
CC(=O)CSc1ccc(-c2nc3cc(C)c(C)cc3[nH]2)cn1	68.9	102.4	88.3	98.4	91.0	56.6
O=C(C[C@@H]1CC[C@H](NC(=O)CC2CC2)[C@H](CO)O1)NCc1ccc(Cl)cc1	·	·	·	–	·	·
O=C1NC(=S)SC1=Cc1ccccc1Cl	·	–	–	·	·	·
O=C(Cc1cccnc1)N[C@H]1CC[C@H](CCn2cc(Cc3ccccc3)nn2)O[C@H]1CO	·	·	·	–	·	·
